Screens from PubChem.
An excerpt weighted towards active compounds, which were near 13% of everything screened.
Lmaj promast = Leishmania major promastigote growth inhibition; Leishmania major promastigotes, resazurin fluorescence viability; inhibition, % at 10 µM; 200,000 compounds, 9% hits; AID 1063; in the data active = inhibition above about 50%;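 note: promastigotes grown with compound for 44 hours at 28 °C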
RAM inhibit = yeast RAM network inhibition | S. cerevisiae dse1pr::URA3 reporter, 5-FOA growth OD615, 2 d; analog-sensitive cbk1-as2 kinase mutant strain | inhibition, % at 50 µM | 190,000 compounds, 1.8% hits | AID 868;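 active = inhibition above a set limit, 3 SD over mean compound inhibition, cut at about 8.4% in these data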;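 note: 0% = DMSO-only wells with no growth and 100% = 10 µM 1-NA-PP1 full growth; inhibition rescues growth on 5-FOA so higher OD means more RAM inhibition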
CHOP inhibitor = CHOP inhibition in unfolded protein response. 220,000 compounds, 3.8% hits. inhibition, % at 10 µM. CHO-K1 CHOP-promoter luciferase, tunicamycin-induced, 15-18 h;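 active = compounds that reduced the stress-induced luciferase reporter signal by more than about 70% of percent inhibition, limit read from the data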;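 note: 0% = tunicamycin plus vehicle and 100% = wells without tunicamycin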
WT yeast gro inh = growth inhibition of WT yeast, mitochondrial fusion screen; mitochondrial fusion phenotypic screen, WT strain; inhibition, % at 10 µM; 190,000 compounds, 2.1% hits; in the data active = inhibition above about 58%; tested in S. cerevisiae
An asterisk follows results filed as active; nt = no result given.

SMILES	Lmaj promast	RAM inhibit	CHOP inhibitor	WT yeast gro inh
O=C1C(Cc2ccccc2)SC(=Nc2ccccc2)N1c1ccccc1 (configuration not stated)	-1	5	59	19
CC1=CC(C)(C)N2C(=O)C3(N=C(N)NC(Nc4ccccc4)=N3)c3cc(C)cc1c32 (configuration not stated)	96*	0	-6	8
OCCNC(=S)Nc1cccc(Cl)c1Cl	nt	nt	3	nt
O=C1C2C3C=CC(C4CC34)C2C(=O)N1/N=C/c1ccc(-c2cccc([N+](=O)[O-])c2)o1 (configuration not stated)	-2	2	20	-7
CCN(CCO)Cc1csc2cccc(Br)c12	0	1	-8	-7
CC(C)c1ccc(/C=N/NC(=O)c2c(Cl)cnn2C)cc1	0	2	0	-5
O=C(NC(=S)N1CCN(c2c(Cl)cccc2[N+](=O)[O-])CC1)c1cccs1	4	0	-2	78*
CSC1=NCCCN1C(=O)c1c(-c2ccccc2Cl)noc1C	nt	nt	13	nt
CCn1c(C)nc2cc(C(=O)N=Nc3c(O)[nH]c4c(C)cc(C)cc34)ccc21	-2	-1	41	-5
Cc1ccc(N(Cc2cc(=O)[nH]c3ccccc23)C(=O)c2ccco2)cc1	16	0	72*	-5
COc1cc(OC)cc(C(=O)NCc2ccc(-n3cccc3)cc2)c1	4	11*	18	19
COC(=O)CN=C1OC(=O)N2C(=O)C3=C4[C@@H](C[C@H]5C(=O)N(c6ccccc6)C(=O)[C@H]5[C@H]4[C@@]12Cc1ccccc1)[C@H]1C(=O)N(c2ccccc2)C(=O)[C@H]1[C@H]3C	nt	nt	-14	nt
Cc1ccc(C)c(NC(=S)NNC(=O)c2csc3c2CCC(C)C3)c1 (configuration not stated)	10	2	90*	13
Cn1nc(-c2ccc(N3CCCCC3)c(NC(=O)c3ccco3)c2)c2ccccc2c1=O	56*	1	88*	40
O=C(Nc1cccc(C(F)(F)F)c1)C1CCCN1S(=O)(=O)c1cccc2cccnc12 (configuration not stated)	84*	3	57	3
CCn1c(C)c(C(C)=O)cc(C#N)c1=O	-3	0	35	-12
CC(=O)c1ccc(OCC(=O)c2ccc(-c3ccccc3)cc2)cc1	60*	5	23	17
Cn1c(=O)c2c(nc(N/N=C/c3cccs3)n2Cc2ccccc2)n(C)c1=O	26	5	16	-3
COc1cc(C)c(Cl)cc1S(=O)(=O)n1cnc(C)c1	89*	1	17	12
COC(=O)c1ccc(OC(=O)c2cccnc2)cc1	-10	0	8	-6
Cc1c(C(=O)COC(C)(C)C)[nH]c2ccccc12	0	1	7	-7
CC(=O)NC(C)CCc1ccccc1 (configuration not stated)	nt	nt	-10	nt
O=C(CCc1ccc(S(=O)(=O)N2CCOCC2)cc1)Nc1nc(COc2ccccc2)cs1	96*	4	55	0
O=C(c1ccco1)N1CCN(C(c2ccccc2Cl)c2nnnn2Cc2ccco2)CC1 (configuration not stated)	43	1	17	-11
Nc1ccc2c(c1)nc(Cc1ccccc1)n2CCO	-1	1	11	0
SMILES	Lmaj promast	RAM inhibit	CHOP inhibitor	WT yeast gro inh
CC(C)CC(COCc1cccc(Cl)c1)N1CCN(C(=O)c2ccc(C(F)(F)F)cc2)CCC1=O (configuration not stated)	25	5	77*	44
CCOc1nc(OCC)c2cnn(C)c2n1	nt	nt	24	nt
O=c1c2oc3ccccc3c2ncn1Cc1ccc(Cl)cc1	1	3	-20	1
O=S(Cc1ccc(Br)cc1)Cc1nnc(SCc2ccc(Br)cc2)n1-c1ccccc1 (configuration not stated)	5	5	57	82*
CCN(CC)c1ccc(NC(=O)Cn2cc3c(n2)CCC(C)C3)c(C)c1 (configuration not stated)	-6	3	79*	7
CCOC(=O)c1c(-c2ccc(OC)cc2)csc1NC(=O)C1CCCO1 (configuration not stated)	52*	5	19	19
Cc1ccc(NC(=O)Nc2ccccc2C(=O)NCc2ccccc2)cc1	-3	5	56	21
Nc1cc(N)nc(SCC(=O)N2CCc3ccccc32)n1	0	2	-5	99*
CN1CCC(=C2c3ccccc3C(O)c3ccccc32)CC1 (configuration not stated)	nt	nt	-10	nt
CCCCNC(=O)N1CCN(C/C=C/c2ccccc2)CC1	53*	0	18	5
O=C(CNC(=O)c1ccccc1)N/N=C/c1ccc([N+](=O)[O-])s1	100*	1	-29	-3
COc1ccc2c(c1)C(=O)N(c1ccccc1C)C(=O)C2(C)C	18	-1	10	-4
CCCCNC(=S)N/N=C/c1cc(C)ccc1C	-4	1	20	66*
O=[N+]([O-])c1ccc2c(c1N1CCCCC1)=NC1(CCCCC1)[N+]=2[O-]	nt	nt	14	nt
N#Cc1nc(Cc2ccccc2)oc1N1CCN(c2ccccc2)CC1	-4	5	-35	nt
O=C(Nc1ccncc1)c1cccs1	59*	1	44	10
CCOc1cc(/C=C/c2nc3cc(C)c(C)cc3s2)ccc1OCC(=O)N1CCOCC1	86*	5	3	-1
CCC(CC)NC(=O)c1cccc(Oc2ccccc2)c1	4	3	23	21
COCCCNC(=O)CSc1c2c(nc3ccc(Cl)cc13)CCCC2	25	0	-24	-16
COC(=O)Nc1ccc2c(c1)N(C(=O)CCN1CCN3CCCC3C1)c1ccccc1CC2 (configuration not stated)	-6	0	5	-3
Cc1cccc(N2CCN(Cc3nc(-c4cccc(Cl)c4)oc3C)CC2)n1	12	0	48	62*
O=C(CNC(=O)c1ccccc1)N/N=C/c1ccc([N+](=O)[O-])o1	99*	-1	-30	-13
Cc1ccc2cc(C#N)c(N3CCCC3)nc2c1C	3	5	nt	-5
C/C(CCN1CCc2nc(-c3ccccc3)c(-c3ccccc3)cc2C1)=N\OC[C@@H](C)[C@H](OCc1ccccc1)C(C)C	4	0	7	61*
COc1cc(C(=O)Oc2cccc(Nc3ncnc4ccccc34)c2)cc(OC)c1OC	19	0	92*	10
SMILES	Lmaj promast	RAM inhibit	CHOP inhibitor	WT yeast gro inh
O=C(/C=C/c1ccccc1)NC(=S)N1CCSCC1	-7	0	15	-17
CCOc1ccc(NC(=O)N(C2CCCCC2)C(C)c2ccncc2)cc1 (configuration not stated)	46	2	25	-7
O=C(Oc1ccc(Br)cc1C(=O)/C=C/c1ccccc1F)c1ccco1	100*	nt	nt	nt
COc1cccc(CC2(CO)CCCN(Cc3cn[nH]c3-c3ccccc3)C2)c1 (configuration not stated)	1	4	-2	0
O=C(O)c1ccccc1C(=O)NCCc1ccc(Cl)cc1	2	2	15	-2
CCCc1nc2c(C)cc(C)cc2c(N)c1CC	98*	0	15	9
CN1CCN(C(=O)C2=C[C@H](C(C)(C)C)C[C@H](OCCCCO)O2)CC1	0	0	16	9
O=C(c1ccco1)N1CCN(CC(O)COc2ccc3oc4ccccc4c3c2)CC1 (configuration not stated)	85*	1	31	30
